Results: PubChem BioAssay (EPA / NIEHS)
Records with an inconclusive call do not appear. The source made the active and inactive calls. How the source made its calls: active means hit-call score of the fitted dose curve at least 0.9, where 1 is the maximum; inconclusive means response in the unintended direction; inactive means score below 0.9.

Experiments:
[1] = Tanguay_ZF_120hpf_YSE_legacy: (Legacy) Oregon State University Tanguay Lab 120 Hour Post-fertilization zebrafish Assay for Yolk Sac Edema (AID 2283634);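 on AC50: actives raise the incidence of yolk sac edema above the DMSO baseline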
In short: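 Dechorionated Tropical 5D wild-type zebrafish embryos were exposed statically, one per well, from 6 to 120 hpf at 28C in 0.64% DMSO. Yolk sac edema was scored present/absent by brightfield at 120 hpf, and dead embryos were excluded.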

[2] = Tanguay_ZF_120hpf_AXIS_legacy: (Legacy) Oregon State University Tanguay Lab 120 Hour Post-fertilization zebrafish Assay for Body Axis Malformation (AID 2283635);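 on AC50: potency for an increased fraction of larvae scored with body axis malformation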
In short: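 Dechorionated wild-type Tropical 5D zebrafish embryos, one per well, statically exposed from 6 hpf to 120 hpf at 28C in 0.64% DMSO final. Body axis malformation scored present/absent by brightfield microscopy at 120 hpf; dead embryos excluded.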

[3] = Tanguay_ZF_120hpf_EYE_legacy: (Legacy) Oregon State University Tanguay Lab 120 Hour Post-fertilization zebrafish Assay for Eye Malformation (AID 2283636);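 further: binary presence or absence of eye malformation scored by brightfield in 120 hpf larvae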
In short: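 Dechorionated Tropical 5D zebrafish embryos, one per well from 6 hpf, static exposure to 120 hpf at 28C, 0.64% DMSO. Eye malformation scored present/absent by brightfield; dead embryos not scored.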

[4] = Tanguay_ZF_120hpf_JAW_legacy: (Legacy) Oregon State University Tanguay Lab 120 Hour Post-fertilization zebrafish Assay for Jaw Malformation (AID 2283638);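 on AC50: active means more embryos with jaw malformation than DMSO controls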
In short: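 Dechorionated Tropical 5D wild-type zebrafish embryos, one per well, exposed statically from 6 hpf to 120 hpf at 28C in 0.64% DMSO. Jaw malformation was scored by brightfield microscopy as present or absent. It was not scored in dead embryos.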

[5] = Tanguay_ZF_120hpf_OTIC_legacy: (Legacy) Oregon State University Tanguay Lab 120 Hour Post-fertilization zebrafish Assay for Otic Vesicle Malformation (AID 2283639)
In short: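 Tropical 5D wild-type zebrafish embryos statically exposed in 0.64% DMSO at 28C until 120 hpf; 5uM trimethyltin chloride as positive control. Otic vesicle malformation scored present/absent by brightfield; dead embryos not scored; gain fitted versus DMSO.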

[6] = Tanguay_ZF_120hpf_PE_legacy: (Legacy) Oregon State University Tanguay Lab 120 Hour Post-fertilization zebrafish Assay for Pericardial Edema (AID 2283640);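 on AC50: potency for increased incidence of pericardial edema versus DMSO baseline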
In short: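 Tropical 5D wild-type zebrafish embryos were statically exposed until 120 hpf at 28C, with 0.64% DMSO final. Pericardial edema was scored by brightfield as present or absent; endpoints were not scored in dead embryos.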

[7] = Tanguay_ZF_120hpf_BRAI_legacy: (Legacy) Oregon State University Tanguay Lab 120 Hour Post-fertilization zebrafish Assay for Brain Malformation (AID 2283641)
In short: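 Tropical 5D wild-type zebrafish embryos exposed statically until 120 hpf at 28C, 0.64% DMSO final, sealed and dark. Brain malformation scored present/absent by brightfield at 120 hpf; dead embryos excluded. Trimethyltin chloride 5uM positive control.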

[8] = Tanguay_ZF_120hpf_SOMI_legacy: (Legacy) Oregon State University Tanguay Lab 120 Hour Post-fertilization zebrafish Assay for Somite Malformation (AID 2283647)
In short: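 Dechorionated Tropical 5D wild-type zebrafish embryos, one per well from 6 hpf, statically exposed at 28C to 120 hpf in 0.64% DMSO; somite malformation scored present/absent by brightfield; trimethyltin 5 uM positive control; dead embryos not scored.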

[9] = Tanguay_ZF_120hpf_PFIN_legacy: (Legacy) Oregon State University Tanguay Lab 120 Hour Post-fertilization zebrafish Assay for Pectoral Fin Malformation (AID 2283648);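 further: each larva judged yes or no for fin defect by brightfield with dead larvae skipped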
In short: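 Dechorionated Tropical 5D wild-type zebrafish embryos, one per well, statically exposed from 6 to 120 hpf at 28C with 0.64% DMSO final. Pectoral fin malformation scored present/absent by brightfield at 120 hpf; not scored in dead embryos.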

[10] = Tanguay_ZF_120hpf_SNOU_legacy: (Legacy) Oregon State University Tanguay Lab 120 Hour Post-fertilization zebrafish Assay for Snout Malformation (AID 2283637)
In short: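 Dechorionated tropical 5D wild-type zebrafish embryos exposed statically from 6 to 120 hpf at 28C, one per well, in 0.64% DMSO. Snout malformation scored as present/absent by brightfield at 120 hpf; dead embryos not scored.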

Measured: AC50

CCCCc1ccccc1
not listed: [10]
inactive: all other assays above

OCC1CO1 (stereo unspecified)
not listed: [10]
inactive: all other assays above

O=C(O)C1C(C(=O)O)C2(Cl)C(Cl)=C(Cl)C1(Cl)C2(Cl)Cl (stereo unspecified)
not listed: [10]
inactive: all other assays above

c1cc2c3c(cccc3c1)CC2
not listed: [10]
inactive: all other assays above

O=P1(N(CCCl)CCCl)NCCCO1 (stereo unspecified)
not listed: [10]
inactive: all other assays above

CCC1(c2ccccc2)C(=O)N=C(O)NC1=O (stereo unspecified)
not listed: [10]
inactive: all other assays above

c1ccc(OP(Oc2ccccc2)Oc2ccccc2)cc1
not listed: [10]
inactive: all other assays above

ClC(Cl)c1ccccc1
not listed: [7] | [8]
inactive: all other assays above

O=C(O)C(Cl)Cl
not listed: [10]
inactive: all other assays above

CC(Cc1ccc(OCC(=O)O)cc1)NCC(O)c1csc(C(F)(F)F)n1 (stereo unspecified)
not listed: [10]
inactive: all other assays above

CCOP(=S)(OCC)SCSCC
not listed: [10]
inactive: all other assays above

O=P(Oc1ccccc1)(Oc1ccccc1)Oc1ccccc1
not listed: [10]
inactive: all other assays above

CCOS(=O)(=O)OCC
not listed: [10]
inactive: all other assays above

ClC1=C(Cl)C2(Cl)C3C(Cl)C(Cl)CC3C1(Cl)C2(Cl)Cl (stereo unspecified)
not listed: [9]
inactive: all other assays above

COCCOCCO
not listed: [9] | [10]
inactive: all other assays above

CCC(C)(C)c1ccc(O)cc1
active: [1] 51.1 µM | [2] 19 µM | [3] 22.3 µM | [4] 14.7 µM | [5] 48.4 µM | [6] 44.5 µM | [7] 48.1 µM | [8] 36.6 µM | [9] 22.2 µM

O=[N+]([O-])c1ccc(Cl)c(Cl)c1
not listed: [10]
inactive: all other assays above

c1ccc2c(c1)Nc1ccccc1S2
not listed: [9] | [10]
inactive: all other assays above

Nc1ccc2ccccc2c1
active: [1] 34.8 µM | [2] 33.4 µM | [3] 47.7 µM | [4] 34.9 µM | [6] 42 µM | [7] 202 µM
inactive: [5] | [8] | [9]

CSC(C)(C)C=NO
not listed: [10]
inactive: all other assays above

O=[N+]([O-])c1ccccc1
not listed: [10]
inactive: all other assays above
